Only some compounds are listed: those with a hit (about 4.3% of all), similar ones and a draw of the others.
HSF1 inhib = HSF1 inhibition; NIH3T3-HGL HSE-luciferase, MG132-induced, luminescence 8 h; hits give low values; activity change, negative = inhibition, % at 7.5 µM (by protocol); 300,000 tested, 0.77% active; AID 2098;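 active = more than half of replicate wells show activity change below -50%, luminescence cut by over half; inconclusive = some wells, but at most half, below -50%; inactive = no replicate well below -50%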;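 also: luciferase reports HSF-1 transcriptional activity via heat shock element; 0% = median of DMSO wells and -100% = zero luminescence signal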
esBAF inh = blocks esBAF chromatin remodeling in mouse ES cells; 350,000 tested, 2% active; AID 602393; reporter increase, % at 12.5 µM; Bmi1-luciferase knock-in reporter, 24 h; 100% = twice the neutral-well signal; in the data active = activation above about 40%; inconclusive = no clear call, values can overlap the other calls;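 also: 0% = median of the plate's neutral control wells and 100% = double that signal; a rise in the Bmi1 reporter signal indicates esBAF inhibition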
Wnt bcat act = activators of Wnt/beta-catenin signaling; Wnt/beta-catenin reporter cell assay, activator, plate reader; activation, % at 9.35 µM; AID 743398; 300,000 tested, 1.2% active; in the data active = activation above about 30%, passing the limit was not always enough; inconclusive = no clear call, values can overlap the other calls;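 also: 0% = neutral control wells and 100% = positive control wells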
SMARCA2 activ = increases SMARCA2 function in MMTV reporter cells; MG213 cells, MMTV-luciferase reporter, dexamethasone, overnight; activation, % at 9.1 µM; 370,000 tested, 1% active; in the data active = activation above about 7.8%;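 also: 0% = vehicle wells and 100% = reference activator wells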
MITF TRPM1 HTS = activators of MITF-driven TRPM1 promoter activity in SK-MEL-5 cells; SK-MEL-5 TRPM1-promoter luciferase, 24 h; % of positive control, neutral wells = 0; activation, % at 12.5 µM; 300,000 tested, 0.75% active; AID 588334;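 active = mean activation of at least 80% with every replicate also reaching 80%; inconclusive = mean reaches 80% but some replicate falls short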;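 also: 0% = neutral control wells and 100% = parthenolide positive control wells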
HSF-1 act = increases HSF-1 driven luciferase reporter signal; 300,000 tested, 1.7% active; AID 504408; NIH3T3-HGL HSF-1 luciferase reporter, MG132, 8 h; 100% = twice DMSO control signal; activation, % at 9 µM;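 active = mean replicate activation of at least 50% with a set share of replicates each reaching 50%; inconclusive = only one of those two conditions met; inactive = mean below 50% and too few replicates reaching it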;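 also: 0% = median of the neutral control wells and 100% = twice that signal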
The depositor's hits bear a star; ? = inconclusive; · = no result given.

SMILES | HSF1 inhib | esBAF inh | Wnt bcat act | SMARCA2 activ | MITF TRPM1 HTS | HSF-1 act
COc1ccc(N(CC(=O)NC2CCCCC2)C(=O)c2ccc(C)s2)cc1OC | 20.0 | -2.8 | -2.7 | -0.8 | 5.8 | 70.7*
CCOC(=O)c1ccc(NC(=O)CCS(=O)(=O)c2ccc(Br)s2)cc1 | 47.8 | -1.2 | 3.1 | -3.8 | · | 116.6*
C[C@@H]1CN([C@@H](C)CO)C(=O)c2ccccc2-c2ccccc2CO[C@H]1CN(C)S(=O)(=O)c1ccccc1F | · | -7.8 | · | · | · | ·
COC(=O)/C(=C1/Oc2ccc(C(C)(C)C)cc2S1)C(F)(F)F | -42.0 | · | 37.5* | 1.0 | 71.5 | -39.2
Cc1ccc2c(c1)c(C)c(C)n2CC(O)Cn1nc(C)cc1C (centres undefined) | -2.2 | -3.1 | -2.7 | -3.1 | -17.2 | 11.9
COC(=O)c1c(C)oc2ccc(N(C(=O)Oc3ccccc3)S(=O)(=O)c3ccc(Cl)c([N+](=O)[O-])c3)cc12 | 60.0 | · | · | · | -11.7 | 72.0*
O=C(NCCCc1ccccc1)c1ccccc1O | 18.0 | 70.0* | 6.8 | 1.7 | 44.4 | 15.5
C[C@@H]1CN([C@@H](C)CO)C(=O)c2cc(NS(=O)(=O)c3ccc(F)cc3)ccc2O[C@@H](C)CCCCO[C@H]1CN(C)Cc1ccc(C(=O)O)cc1 | · | 0.7 | · | · | · | ·
CC(=O)c1cccc(NC(=O)Nc2ccc3c(c2)CCC3)c1 | 19.3 | 65.9* | 19.0 | 0.8 | 96.5* | 32.3
O=C(NC1CCCC1)c1n[nH]c2ccccc12 | 2.2 | 53.0* | 8.0 | 2.1 | 66.1 | 2.1
CSc1ncc(C(=O)Nc2cccnc2)c(C(F)(F)F)n1 | -79.1* | -5.3 | -2.8 | 5.2 | 2.1 | -83.7
O=C1c2ccccc2/C(=C\C#Cc2ccccn2)N1c1ccccc1 | · | 36.0 | 17.6 | -4.4 | 95.0* | ·
COc1cc(/C=C/c2cc(C(=O)O)c3ccccc3n2)cc(OC)c1O | -8.6 | · | -2.3 | 1.0 | 9.5 | -0.2
COc1ccc(C2=Cc3ccc(OC(C)=O)cc3OC2)cc1 | · | 78.3* | 13.7 | 6.5 | 103.5* | ·
O=C(Nc1ccc2c3c(cccc13)CC2)c1ccc(Br)o1 | 43.1 | 79.4* | · | 3.1 | 74.0 | 74.9*
O=C(OCC(=O)c1cccs1)c1ccccc1 | 18.1 | 47.4* | 0.4 | 1.3 | 25.1 | 42.4
Cc1ccc(NC(=O)c2cc(-c3ccco3)on2)cc1 | 6.6 | · | · | -0.6 | 89.6* | 27.1
COc1ccc(NC(=O)CN(C)S(=O)(=O)c2ccc3c(c2)CC(C)N3C(C)=O)c(OC)c1 (centres undefined) | -2.1 | -3.7 | 3.1 | -4.2 | -0.5 | -21.8
C[C@H](CO)N1C[C@H](C)[C@@H](CN(C)CC2CC2)Oc2cc(C#CC3(O)CCCC3)ccc2S1(=O)=O | · | 5.1 | · | · | · | ·
CCC(CO)n1c(SCc2cc([N+](=O)[O-])cc3c2OCOC3)nc2ccccc2c1=O (centres undefined) | 33.4 | · | · | 1.0 | -0.3 | 56.0*
Cc1ccc(O)c(NC(=O)c2onc(C)c2Cl)c1 | 97.6 | 15.2 | 8.2 | 4.4 | 8.8 | 154.9*
CN=C(c1ccc(C)cc1)n1c(=S)nc(-c2ccc(C)cc2)n(C)c1=S | 25.5 | 82.9* | 55.4* | -0.1 | 1.8 | 35.6
Cc1ccc(S(=O)(=O)Nc2ccc3c(c2)C(=O)N([C@H](C)CO)C[C@@H](C)[C@H](CN(C)S(=O)(=O)c2ccccc2)OCCCC[C@@H](C)O3)cc1 | · | 3.7 | · | · | · | ·
O=C(CSc1n[nH]c(-c2ccccc2)n1)N1CCCC1 | -0.3 | 6.1 | 2.6 | 2.6 | -5.6 | 32.1
CCCCCCCOC(=O)c1ccc(OC(=O)c2cccnc2)cc1 | · | 33.2 | · | 0.4 | 35.8 | ·
SMILES | HSF1 inhib | esBAF inh | Wnt bcat act | SMARCA2 activ | MITF TRPM1 HTS | HSF-1 act
O=C(C[C@@H]1CC[C@@H]2[C@H](COC[C@@H](O)CN2C(=O)c2ccccn2)O1)NC1CCC1 | · | -9.5 | · | · | · | ·
O=C(NCc1ccco1)c1sc2ccccc2c1Cl | 25.6 | 48.9* | · | 4.8 | 47.5 | 66.1*
c1ccc(-c2ccc(OCCOCCn3cncn3)cc2)cc1 | 11.2 | 61.9* | · | 3.4 | 68.2 | 21.4
COc1ccc(C(=O)CSc2nnc(-c3ccco3)n2C)cc1 | -1.5 | 6.0 | 0.4 | -2.6 | 11.5 | 5.8
CCOC(=O)C1=C(Nc2ccccc2)OCC1=O | -2.4 | 8.4 | · | 1.2 | 12.6 | 19.0
Cc1noc(C)c1NC(=O)N(C)C[C@H]1Oc2c(NS(=O)(=O)c3ccccc3)cccc2C(=O)N([C@@H](C)CO)C[C@H]1C | · | 1.5 | · | · | · | ·
CO[C@@H]1CN(C)C(=O)c2ccc(NC(=O)NC(C)C)cc2OC[C@@H](C)N(CCC(F)(F)F)C[C@@H]1C | · | -3.5 | · | · | · | ·
